According to PubChem BioAssay (NCI):
About 83,000 compounds went through this panel and 20% of them were active in at least one assay; those are over-represented in the sample as a whole.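 Growth was measured after 48 h exposure to one concentration of compound in 96-well plates. Values under 10 count as active.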 Unmarked numbers belong to inactive results. Calls of active or inactive are those of the source.

Key:
Test in all cases: NCI-60 one-dose screen, 48 h (100 = growth as untreated, 0 = no growth, -100 = all killed)
Conditions in all cases: 10 µM unless noted
NCI-H23 lung = system: NCI-H23 lung
NCI-H226 lung = system: NCI-H226 lung
NCI-H322M lung = system: NCI-H322M lung
HOP-62 NSCLC = system: HOP-62 NSCLC
NCI-H460 lung = system: NCI-H460 lung
HOP-92 NSCLC = system: HOP-92 NSCLC
NCI-H522 lung = system: NCI-H522 lung
A549/ATCC NSCLC = system: A549/ATCC NSCLC
786-0 renal = system: 786-0 renal
COLO 205 colon = system: COLO 205 colon
DU-145 prostate = system: DU-145 prostate
K-562 leukemia = system: K-562 leukemia
MALME-3M melanoma = system: MALME-3M melanoma
MDA-MB-231 breast = system: MDA-MB-231 breast
RXF 393 renal = system: RXF 393 renal
SF-268 CNS = system: SF-268 CNS
SF-295 CNS = system: SF-295 CNS
SF-539 CNS = system: SF-539 CNS
UACC-257 melanoma = system: UACC-257 melanoma
M14 melanoma = system: M14 melanoma

With `Cc1ccccc1/C=C1\CN(C(=O)OC(C)(C)C)C/C(=C\c2ccccc2C)C1=O` the growth (NCI-H23 lung) was 8.22% (active), the growth (NCI-H226 lung) was 42.2% and the growth (NCI-H322M lung) was 80.9%. The growth (HOP-62 NSCLC) was 48.2%, the growth (NCI-H460 lung) was -38.3% (active) and the growth (HOP-92 NSCLC) was 82.6%. The growth (NCI-H522 lung) was 20.8%, the growth (A549/ATCC NSCLC) was 49.1% and the growth (786-0 renal) was 25.8%. The growth (COLO 205 colon) was -28.5% (active), the growth (DU-145 prostate) was 9.09% (active) and the growth (K-562 leukemia) was 5.76% (active). For the same molecule, the growth (MALME-3M melanoma) was 73.7%, the growth (MDA-MB-231 breast) was 42.7% and the growth (RXF 393 renal) was 61.1%. The growth (SF-268 CNS) was 2.68% (active), the growth (SF-295 CNS) was 24.6% and the growth (SF-539 CNS) was 31.2%. For the same molecule, the growth (UACC-257 melanoma) was 74.3% and the growth (M14 melanoma) was 30.7%.

`COC(=O)/C=C1/SC(=Nc2ccc(C)cc2)N(CCc2c[nH]c3ccc(O)cc23)C1=O` showed a growth (NCI-H23 lung) of 72.7%, a growth (NCI-H226 lung) of 83.1% and a growth (NCI-H322M lung) of 97.7%. It also gave a growth (HOP-62 NSCLC) of 55.6%, a growth (NCI-H460 lung) of 52.2% and a growth (HOP-92 NSCLC) of 53.7%. It also gave a growth (NCI-H522 lung) of 42.5%, a growth (A549/ATCC NSCLC) of 84% and a growth (786-0 renal) of 57.2%. For the same molecule, the growth (COLO 205 colon) was 108%, the growth (DU-145 prostate) was 26.9% and the growth (K-562 leukemia) was 11.8%. It also gave a growth (MALME-3M melanoma) of 77.4%, a growth (MDA-MB-231 breast) of 59.3% and a growth (RXF 393 renal) of 47.7%. For the same molecule, the growth (SF-268 CNS) was 56.3%, the growth (SF-295 CNS) was 76.8% and the growth (SF-539 CNS) was 42.9%. The growth (UACC-257 melanoma) was 50.2% and the growth (M14 melanoma) was 34.1%.

Molecule `COc1ccc(C(=O)Nc2ncc(Cc3ccc(F)cc3)s2)cc1` has a growth (NCI-H23 lung) of 30.7%, a growth (NCI-H226 lung) of 40.9% and a growth (NCI-H322M lung) of 34.6%. The growth (HOP-62 NSCLC) was 28.7%, the growth (NCI-H460 lung) was 6.59% (active) and the growth (HOP-92 NSCLC) was 51.5%. The growth (NCI-H522 lung) was -5.3% (active), the growth (A549/ATCC NSCLC) was 23.3% and the growth (786-0 renal) was 27.8%. The growth (COLO 205 colon) was -16.2% (active), the growth (DU-145 prostate) was 16.2% and the growth (K-562 leukemia) was 8.46% (active). The growth (MALME-3M melanoma) was 60.2%, the growth (MDA-MB-231 breast) was 29.6% and the growth (RXF 393 renal) was 7.03% (active). The growth (SF-268 CNS) was 50.6%, the growth (SF-295 CNS) was 9.8% (active) and the growth (SF-539 CNS) was -9.59% (active). It also gave a growth (UACC-257 melanoma) of 56% and a growth (M14 melanoma) of 16.4%.

In the case of `COc1ccc2[nH]cc(C(c3cc(F)cc(F)c3)c3c[nH]c4ccc(OC)cc34)c2c1`, the growth (NCI-H23 lung) was 67.2%, the growth (NCI-H226 lung) was 97.4% and the growth (NCI-H322M lung) was 70.3%. The growth (HOP-62 NSCLC) was 93.4%, the growth (NCI-H460 lung) was 64.4% and the growth (HOP-92 NSCLC) was 54.3%. The growth (NCI-H522 lung) was 69.3%, the growth (A549/ATCC NSCLC) was 69.4% and the growth (786-0 renal) was 92.4%. For the same molecule, the growth (COLO 205 colon) was 78.1%, the growth (DU-145 prostate) was 95.9% and the growth (K-562 leukemia) was 59%. For the same molecule, the growth (MALME-3M melanoma) was 206%, the growth (MDA-MB-231 breast) was 78.8% and the growth (RXF 393 renal) was 80.5%. The growth (SF-268 CNS) was 80%, the growth (SF-295 CNS) was 79.1% and the growth (SF-539 CNS) was 93.4%. For the same molecule, the growth (UACC-257 melanoma) was 84.3% and the growth (M14 melanoma) was 86.6%.

With `O=C(/C=C/c1cn(-c2ccccc2)nc1-c1ccc([N+](=O)[O-])cc1)c1ccc(Cl)cc1` the growth (NCI-H23 lung) was 48.4%, the growth (NCI-H226 lung) was 39% and the growth (NCI-H322M lung) was 75.1%. The growth (HOP-62 NSCLC) was 24.5%, the growth (NCI-H460 lung) was 29.1% and the growth (HOP-92 NSCLC) was 58.5%. For the same molecule, the growth (NCI-H522 lung) was 23.3%, the growth (A549/ATCC NSCLC) was 61.8% and the growth (786-0 renal) was -92.5% (active). The growth (COLO 205 colon) was 40.2%, the growth (DU-145 prostate) was 20.4% and the growth (K-562 leukemia) was 12.4%. It also gave a growth (MALME-3M melanoma) of 49.7%, a growth (MDA-MB-231 breast) of 14.7% and a growth (RXF 393 renal) of 27.3%. It also gave a growth (SF-268 CNS) of 34.5%, a growth (SF-295 CNS) of 77% and a growth (SF-539 CNS) of 30%. For the same molecule, the growth (UACC-257 melanoma) was 103% and the growth (M14 melanoma) was 37.8%.

Molecule `Cn1c(O)c(C=NCCN=Cc2c(O)n(C)c(=O)n(C)c2=O)c(=O)n(C)c1=O` has a growth (NCI-H23 lung) of 97%, a growth (NCI-H226 lung) of 92.3% and a growth (NCI-H322M lung) of 89.3%. It also gave a growth (HOP-62 NSCLC) of 90.7%, a growth (NCI-H460 lung) of 107% and a growth (HOP-92 NSCLC) of 86.2%. It also gave a growth (NCI-H522 lung) of 105%, a growth (A549/ATCC NSCLC) of 100% and a growth (786-0 renal) of 113%. It also gave a growth (COLO 205 colon) of 101%, a growth (DU-145 prostate) of 110% and a growth (K-562 leukemia) of 34.5%. The growth (MALME-3M melanoma) was 90.4%, the growth (MDA-MB-231 breast) was 101% and the growth (RXF 393 renal) was 111%. It also gave a growth (SF-268 CNS) of 105%, a growth (SF-295 CNS) of 101% and a growth (SF-539 CNS) of 93.9%. For the same molecule, the growth (UACC-257 melanoma) was 101% and the growth (M14 melanoma) was 102%.

`OCCCC1CCN(C(Cc2ccccc2)c2ccccc2)CC1` (stereo not given) gave a growth (NCI-H23 lung) of 102%, a growth (NCI-H226 lung) of 102% and a growth (NCI-H322M lung) of 93.7%. For the same molecule, the growth (HOP-62 NSCLC) was 87.2%, the growth (NCI-H460 lung) was 106% and the growth (HOP-92 NSCLC) was 80.6%. It also gave a growth (NCI-H522 lung) of 43.9%, a growth (A549/ATCC NSCLC) of 73.3% and a growth (786-0 renal) of 82.5%. The growth (COLO 205 colon) was 79.9%, the growth (DU-145 prostate) was 103% and the growth (K-562 leukemia) was 113%. It also gave a growth (MALME-3M melanoma) of 93.8%, a growth (MDA-MB-231 breast) of 97.8% and a growth (RXF 393 renal) of 111%. For the same molecule, the growth (SF-268 CNS) was 90.6%, the growth (SF-295 CNS) was 98.7% and the growth (SF-539 CNS) was 85.6%. The growth (UACC-257 melanoma) was 96.4% and the growth (M14 melanoma) was 88.8%.

In the case of `C1=CN2CC(c3ccccc3)=NNC2c2ccccc21` (stereo not given), the growth (NCI-H23 lung) was 76.1%, the growth (NCI-H226 lung) was 63.3% and the growth (NCI-H322M lung) was 86.1%. The growth (HOP-62 NSCLC) was 72.4%, the growth (NCI-H460 lung) was 98% and the growth (HOP-92 NSCLC) was 76.7%. It also gave a growth (NCI-H522 lung) of 75.5%, a growth (A549/ATCC NSCLC) of 95.1% and a growth (786-0 renal) of 99.3%. The growth (COLO 205 colon) was 113%, the growth (DU-145 prostate) was 113% and the growth (K-562 leukemia) was 48.6%. The growth (MALME-3M melanoma) was 80.4%, the growth (MDA-MB-231 breast) was 63.4% and the growth (RXF 393 renal) was 90%. The growth (SF-268 CNS) was 106%, the growth (SF-295 CNS) was 104% and the growth (SF-539 CNS) was 92.6%. The growth (UACC-257 melanoma) was 97.1% and the growth (M14 melanoma) was 94.1%.
